AID504770: growth inhibitors of E. coli YBA685 in a screen for V. cholerae RctB (chromosome II replication) inhibitors; E. coli YBA685 rctB-dependent plasmid, OD600 growth, 3 h; stronger effect = lower value; z-score (test concentration not listed); 130,000 tested, 0.27% active; in the data active = z-score below about -2, passing the limit was not always enough
Mtb MenB inh: blocks the Mycobacterium tuberculosis MenB enzyme | MenB enzyme assay, absorbance read-out | inhibition, % (test concentration not listed) | 100,000 tested, 0.43% active | AID 540299; in the data active = inhibition above about 21%, passing the limit was not always enough
Target sequence (P9WNP5 whole entry, looked up): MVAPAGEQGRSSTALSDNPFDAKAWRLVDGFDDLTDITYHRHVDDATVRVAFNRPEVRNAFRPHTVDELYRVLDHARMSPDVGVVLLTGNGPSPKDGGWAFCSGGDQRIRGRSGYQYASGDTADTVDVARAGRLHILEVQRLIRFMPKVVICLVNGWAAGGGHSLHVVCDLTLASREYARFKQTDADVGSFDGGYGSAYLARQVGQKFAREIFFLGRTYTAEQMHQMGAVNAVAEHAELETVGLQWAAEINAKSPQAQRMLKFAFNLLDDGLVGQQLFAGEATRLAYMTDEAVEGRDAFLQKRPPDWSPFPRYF
MbtI inh: blocks the Mycobacterium tuberculosis siderophore enzyme MbtI; purified MbtI enzyme, fluorescence intensity read-out; inhibition, % (no concentration beside the values); P9WFX0; 100,000 tested, 0.89% active; in the data active = inhibition mostly above about 56%, no sharp cut-off; inactive = mostly below about 77%
Polio RdRp inh: inhibitors of poliovirus RNA polymerase binding and polymerization; 150,000 tested, 0.66% active; poliovirus polymerase elongation, fluorescence polarization; stronger effect = lower value; % elongation, % (compound at 16.7 µg/mL); in the data active = % elongation below about 90%
A number is an active result; . = inactive; / = not tested or not shown. A selection: hits, their analogues and other compounds. The true share with any hit is near 1.5%.

SMILES | AID504770 | Mtb MenB inh | MbtI inh | Polio RdRp inh
O=C(OCC(=O)c1ccccc1)C1=NN(c2ccccc2)C(=O)CC1 | . | . | . | .
N#Cc1c2c(c(-c3ccccc3)[nH]c1=S)CCCC2 | . | . | 50.9 | .
OC(Cn1cccn1)c1ccccc1 (stereo not given) | . | / | . | /
CCOC(=O)c1sc(NC(=O)C2c3ccccc3Oc3ccccc32)c(C#N)c1C | / | / | / | 76.0
CCNc1nc(OCCO)nc(N(C)C)n1 | . | . | . | .
COc1ccccc1N1CCN(c2ccc(=O)n(CC(=O)Nc3ccc(F)c(F)c3)n2)CC1 | / | / | / | .
O=C1CC(c2cccs2)CC(O)=C1C=Nc1cccc(C(F)(F)F)c1 (stereo not given) | . | / | / | /
CCOC(=O)c1cc2c(ccn2-c2ccc(F)cc2)n1CC(=O)c1ccc2c(c1)OCCO2 | . | . | . | .
CCCc1n[nH]c(=S)s1 | . | . | 89.0 | 87.0
N#C/C(=C/c1ccc(-c2ccc(S(N)(=O)=O)cc2)o1)C(=O)Nc1cc(Cl)ccc1Cl | . | . | . | .
O=C(CC1OC(=O)c2ccccc21)c1ccc(Cl)s1 (stereo not given) | . | . | . | 85
O=C(N/N=C/c1ccc(O)c(O)c1O)c1cccc(S(=O)(=O)Nc2ccccc2Cl)c1 | . | . | 55 | .
CC(=O)Nc1ccc(SC(C)C(=O)NC(N)=O)cc1 (stereo not given) | . | . | . | .
O=S(=O)(NC1CCc2ccccc21)c1ccc(S(=O)(=O)N2CCCC2)cc1 (stereo not given) | . | 39 | . | .
CN(CC(=O)N1CCCC1=O)Cc1ccccc1 | . | . | . | .
COc1ccccc1CNC(=O)CCc1c(C)nn(-c2ccc(N3CCCC3)nn2)c1C | / | / | / | .
CNC(=O)Cc1ccc(NC(=O)N2CCCCc3ccccc32)cc1 | . | . | . | .
COCCn1c(C)cc(O)c(C(c2ccccc2)N2CCN(c3ccccc3)CC2)c1=O (stereo not given) | / | / | / | 85
CSc1nc2c(sc(=S)n2-c2ccccc2C)c(=O)n1-c1ccccc1C | . | . | 61.8 | .
C=CCOn1c(=O)c(-c2ccc(OC)c(OC)c2)[n+]([O-])c2ccccc21 | . | . | 77.9 | .
CN1/C(=N\O)c2cccc3cccc1c23 | . | . | 81.4 | .
Cc1ccc(N2C(=O)CC(NCc3ccc(S(N)(=O)=O)cc3)C2=O)cc1Cl (stereo not given) | . | . | . | .
c1ccc(-c2noc(-c3ccccc3)n2)cc1 | . | / | . | /
O=C(NCc1ccccc1)C(c1ccc(F)cc1)N(Cc1ccco1)C(=O)c1ccccn1 (stereo not given) | . | . | . | .
O=C(O)C1CCCN(S(=O)(=O)Cc2ccccc2)C1 (stereo not given) | . | . | . | .
SMILES | AID504770 | Mtb MenB inh | MbtI inh | Polio RdRp inh
CCC(=O)c1cc(Cl)ccc1O | . | . | . | .
CCOC(=O)CC1c2cc(OCC)c(OCC)cc2CCN1S(C)(=O)=O (stereo not given) | . | . | . | .
O=C1c2ccccc2-c2nc3ccccc3nc21 | . | . | . | .
Cc1ccc2nc(C)cc(C(=O)O)c2c1 | . | 32.7 | . | .
S=c1[nH]ncn1/N=C/c1ccccc1 | . | . | 86 | .
Cc1ccc(Cn2c(=O)c3cccnc3n(Cc3ccc(F)cc3)c2=O)cc1 | / | / | / | .
O=C1C2CCCCC2=NN1c1ccccc1 (stereo not given) | . | . | 71 | .
COC(=O)c1c(NC(=O)CSc2nc(-c3ccco3)cc(C(F)(F)F)n2)sc2c1CCCC2 | . | . | 57 | .
CCc1ccccc1NC(=O)CN1CCN(Cc2ccccc2C)S1(=O)=O | -3.45 | . | . | .
Cc1ccccc1NC(=O)CCC(=O)O | . | . | . | .
CCCOc1ccc(S(=O)(=O)n2cc(Br)c(=O)[nH]c2=O)cc1 | . | / | 81.7 | /
CN1CCN(S(=O)(=O)c2ccc3oc(=O)c4ncn(C)c4c3c2)CC1 | -2.35 | . | . | .
CCc1ccc(OCC(=O)NC(Cc2c[nH]c3ccccc23)C(=O)O)cc1 (stereo not given) | / | / | / | .
O=c1[nH]nc2c3c(cccc13)-c1ccccc1-2 | . | 57.9 | . | .
CN(C)S(=O)(=O)c1ccc2c(c1)N(CC(=O)Nc1cccc(C(F)(F)F)c1)C(=O)CS2 | / | / | / | .
O=C(CC(C(=O)O)N(Cc1ccccc1)Cc1ccccc1)c1ccc(Cl)cc1 (stereo not given) | -2.9 | 86 | / | .
CCN(CCCNC(=O)c1cc2c(=O)[nH]c3ccc(C)cc3c2s1)Cc1ccccc1 | / | / | / | 87.0
Cn1c(-c2ccc3ccccc3n2)[n+](C)c2ccccc21 | . | . | . | .
CCOc1ccc([C@@H]2[C@H](C(=O)O)c3ccccc3C(=O)N2Cc2ccccc2)c(O)c1 | . | . | . | 69
N#CCn1c(=O)n(Cc2ccccc2)c(=O)c2cccnc21 | . | . | . | .
O=c1c(Cl)c(Cl)cnn1-c1ccc(C(F)(F)F)cn1 | . | . | . | 88.0
Nc1ccc(S(=O)(=O)CCSS(=O)(=O)c2ccc(N)cc2)cc1 | . | . | 99.2 | 63.0
COc1ccc(/C=C(\C#N)C(N)=S)cc1 | . | . | . | .
O=c1c(Cl)c(Cl)cnn1-c1ccccc1 | . | / | . | /
CCC12CCCN3CCc4c(n(c5ccccc45)C(=O)C1)C32 (stereo not given) | . | . | . | .
SMILES | AID504770 | Mtb MenB inh | MbtI inh | Polio RdRp inh
O=c1[nH]nc(SCc2ccccc2)c(=O)[nH]1 | . | / | . | /
Cc1ccn2c(Nc3ccc4c(c3)OCCO4)c(-c3cccs3)nc2c1 | / | / | / | .
CCO/C=C1/C(=O)NC(=O)c2ccccc21 | . | . | . | .
O=C(O)c1ccccc1OCc1nc2ccccc2s1 | . | . | . | .
COC(=O)c1ccc(C(=O)OC)c(NC(=O)c2ccccc2)c1 | . | . | / | .
Clc1cc(Cl)cc(OCc2nc(-c3cc(-c4ccccc4)no3)cs2)c1 | . | . | . | .
COc1ccc(NC(=O)Cn2c(=O)c3cccn3c3ccccc32)cc1 | / | / | / | .
COc1cccc(OC(=O)CSc2nnc(-c3cccs3)o2)c1 | / | / | / | 90.0
O=C(Nn1cnnc1)c1ccccc1 | . | . | / | .
CC(C)OC(=O)Cn1c(C2CC2)nc2ccccc2c1=O | . | 31 | . | .
CSc1nsc(SC)c1NC(=O)OCCc1ccccn1 | . | / | / | /
NCCNCC1COC2(CCCCCCCCCCC2)O1 (stereo not given) | -2.85 | . | . | .
O=C1/C(=C\c2ccccn2)SC(=S)N1CCc1ccc(Cl)cc1 | . | / | / | /
COC(=O)C1=CO[C@@H](C)[C@H]2CN3CCc4c([nH]c5ccccc45)[C@@H]3C[C@H]12 | / | . | . | .
COc1ccc([C@H]2NC(=O)C(=C=[N-])C(=O)[C@@H]2[n+]2ccccc2)cc1 | . | . | / | 37
NS(=O)(=O)c1ccc(-n2ncc(Cl)c(Cl)c2=O)cc1 | . | . | . | 86.0
CC(C)(C)OC(=O)N1CCC(c2c(C(=O)N3CCCCC3)cnn2-c2ccc(Cl)cc2)CC1 | / | / | / | .
Cc1[nH]c(=S)n(CC2CCCO2)c1C (stereo not given) | . | . | 95 | .
N#Cc1ccc(Cl)cc1NC(=O)COC(=O)c1cc(-c2ccco2)nc2ccccc12 | . | . | . | .
CC(C)(C)C1=Nn2c(nnc2-c2ccccc2)SC1 | . | . | 64 | .
COC(=O)c1ccsc1N1C(=O)C=CC1=O | . | . | 93.7 | /
C=CCN(CC=C)C(=O)C[n+]1ccc(C(N)=O)cc1 | -4 | . | . | .
Cc1cc(SCC(=O)Nc2ccccc2)c2ccccc2n1 | . | . | / | 89.0

Assay outcomes: PubChem, ICCB-Longwood Screening Facility, Harvard Medical School
